The sequences below were run on RXRa DBDmut IVT, anti-RXR (DBD mutation: RXRa K156A/R161A, NR concentration 90 nM) (assay: PBM binding z-score (relative to random genomic background probes); higher = stronger binding; sequences stand for … in GC…GCGATTGACAGCGTAGAATGAAGG).
How it was run: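 Ligand-free nuclear receptor dimers were bound for 1 h to custom Agilent 4×180K protein-binding microarrays. Detection used antibodies against each partner (one per run). Binding z-scores rest on regression-normalized fluorescence, with random background probes as the reference.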
Sequence TGAATGAGGTTAAAGATCAGAGAACGTGGCGTCG has a PBM binding z-score of 1.15. GCAGACAGGTGAAACGCAGGTAAGTCAGGGTGGC gave a PBM binding z-score of -0.846. With TGTCATAGTTCAAAGGTAACGTAAGTATCCACAC the PBM binding z-score was 2.09. TAGCCTAGGTCATTAAGGGGCCAGTATAGAAAGC gave a PBM binding z-score of 1.36. CGGACGAGGGCATGAGTTGATAGCAAATGCCGAT showed a PBM binding z-score of 2.01. Work on ATCTCAAGGTAAAAGTTCAGTGAATCCCGAGGAT yielded a PBM binding z-score of 0.614. Work on CCTACTGGCCCAAGGTCATTGATCAGTCAAAGCA yielded a PBM binding z-score of 1.58. Work on GGATCGAGGGCAAAGTTGATAGCATCTGTCGACG yielded a PBM binding z-score of 2.4. AGTCAAAGTGCACTAGGTAACGTAAGATTCAGCT was tested, and the PBM binding z-score was 0.965. AGAACGAGGGCACGCGGAGTTGATAGCAGAGTAG was tested, and the PBM binding z-score was 1.91. In the case of CCTCGGAGGACAATAGGAGGTCAGAGCTGCCAGA, the PBM binding z-score is reported as -0.00493. With CCGACTGGGCCAAGGTTACCATAACGCACAGCCA the PBM binding z-score was -0.285. TCATATAGGGAAACAGGTGAAAGTCCGTAAGTTA showed a PBM binding z-score of 1.66. Sequence TAGCCTAGGTCATGCGGGCCAGTTTAGTGTCGGC has a PBM binding z-score of 0.93. ACTAGCAGGCCAAATTTGGGTCACTCAAACAAAG was tested, and the PBM binding z-score was 0.0631. CAAACTAGGTCAGAGGTCAAAGTCGAGCCAACCA gave a PBM binding z-score of 2.96. In the case of TTACCAAGGAGAAGGTCGTTGATCCCTCTGTAGA, the PBM binding z-score is reported as -0.392. In the case of AGTCACAGTTCAGGACGAGGTAACGTAAAGCACG, the PBM binding z-score is reported as 1.31. Work on TCATATAGGTAATACAGGTGCAAGTCGGCATCTA yielded a PBM binding z-score of 1.65. In the case of CCGAGTAGGTTACGGGGCATTCAGGCAACGGTGA, the PBM binding z-score is reported as -0.416. With CAAACTAGGTCAACAGGTCAAAGTCCGCTTCCCG the PBM binding z-score was 2.45. ATCTCTAGGTAAGACTCAGTTCTGTGAAGAACGC gave a PBM binding z-score of 0.193. ATCTCTAGGTAACAAGTTCAGAGAAAGAGAGGAC gave a PBM binding z-score of 0.95. Work on TCATATAGGTAAAAGGTGAAAGTAGGTGTGGTAA yielded a PBM binding z-score of 2.18. For TCTCGGAGGGCACGAAAGGTCAGAGCTCGACATC, the PBM binding z-score was 1.09. GCGACTGGGGCATCAGCAGGTTACCGTAACTTAA showed a PBM binding z-score of -0.433. CAAACTCGGTCAAAGGTCAAAGTCGAGCCAACCA was tested, and the PBM binding z-score was 2.48. In the case of ATCTCTACGTAAAGTTCAGTGAAAGATCGATAGA, the PBM binding z-score is reported as 1.51. GCTAGCAGGACATTTGGGTCACTCAATGACGGGC showed a PBM binding z-score of 0.736. In the case of TCTTGTAGATCAAGCAGGATAAGAAAGCCTGAGT, the PBM binding z-score is reported as 0.533. With ACAGACAGGTGAGTGAAGGTAAATCAGCTGGACG the PBM binding z-score was -0.64. In the case of CATACAGGGCCAGCTAGGCCAGAGTAGGGACGGC, the PBM binding z-score is reported as -1.28. Work on GCGACTGGGGCAAAGCAGGTTACCAAAAGGTTGG yielded a PBM binding z-score of -0.337. For GCTGCTAGGTCAACTGTTGGTCAGCTAAAGCTCG, the PBM binding z-score was 1.66. Work on CCTACTGGGCCATCAGGGCATTGATATCAACGTT yielded a PBM binding z-score of -0.959. CCTACTGGGCCAAGGTCATCGATCAGTCAAAGCA was tested, and the PBM binding z-score was 0.883. Work on CCTTACGGGTCACGAGGTTATCGCACGACGAGCG yielded a PBM binding z-score of 1.96. In the case of ATCGAAAGGACGAGGTGAGTATAGAGAAAGGGAA, the PBM binding z-score is reported as -0.386. For TCATATATGTAAACAGGTGAAAGTCCGTAAGTTA, the PBM binding z-score was 1.85. CCTAGCAGCCCAGGGTCACTCAAGCATTTCGCTT gave a PBM binding z-score of 0.289.

From the supplement of paper PMC6555819
